The panel holds about 83,000 compounds, 20% with a hit somewhere; the sample as a whole holds those more often.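 96-well plates, one dose, 48 hours. Percent growth reported; active if below 10.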 Calls of active or inactive are those of the source.
test system: SN12C renal; assay: NCI-60 one-dose screen, 48 h (100 = growth as untreated, 0 = no growth, -100 = all killed); conditions: 10 µM unless noted
Protocol: Growth inhibition of the SN12C human tumor cell line is measured as a screen for anti-cancer activity. Cells are grown in 96 well plates and exposed to the test compound for 48 hours. Compounds are tested at a single concentration, which is 10^-5 M for most compounds. The reported endpoint is percent growth (GI% or GIPRCNT), where numbers from 0 - 100% represent growth inhibition, and numbers from -100% - 0 represent cell death. For example, a value of 40 represents 60% growth inhibition. A value of 0 means no net growth occurred over the course of the experiment. A value of -40 indicates 40% of cells at the beginning of the experiment died by the end of the experiment. A value of -100 means all cells are dead at the end of the experiment.
NCI-60 Human Tumor Cell Lines Screen was performed using the standard one-dose NCI protocol, which is described in more detail at https://dtp.cancer.gov/discovery_development/nci-60/default.htm.
Compounds with GIPRCNT values below 10 were considered active. Activity score was based on GIPRCNT using the following formula: […]
Score is 0 for GIPRCNT values of 100 or above, 50 for GIPRCNT values of 0, and 100 for GIPRCNT values of -100.

How did the growth turn out when `CC(=O)O[C@H]1Cc2c([nH]c3ccccc23)[C@@H](c2ccc(Cl)cc2)N1C(=O)CCNC(C)(C)C` was run?
The growth was 58.4% (inactive).

With `CCN(c1ccccc1)S(=O)(=O)c1cc([N+](=O)[O-])ccc1Cl` as the compound, how does the growth read?
Its growth is 60.7% (inactive).

For `COc1ccc2[nH]c(=O)c(CN3CCN(c4nccc(-c5ccc(Cl)cc5)n4)CC3)cc2c1`, which growth is on record?
The growth was 88.8% (inactive).

With `CNCCn1c(=O)c2cc(OC)c(OC)cc2c2ccc3cc4c(cc3c21)OCO4` as the compound, how does the growth read?
The growth was 2.31% (active).

How did the growth turn out when `O=Cc1ccc(-c2cn3ccnc3c(-c3ccc4ncn(Cc5ccccc5)c4c3)n2)cc1` was run?
Its growth is 79.3% (inactive).

With `C=C1C(=O)O[C@H]2[C@H]1CC/C(COC(=O)NCCc1c[nH]c3ccc(OC)cc13)=C\CC[C@@]1(C)O[C@@H]21` as the compound, how does the growth read?
Its growth is -34.4% (active).

How did the growth turn out when `CCCCCN1C=C/C(=C\C(=O)N(C)c2ccc(OC(F)(F)F)cc2)c2ccccc21` was run?
The growth was 96% (inactive).

For `CNC(=O)c1cccc(Cn2nc(C)c(NC(=O)c3ccc(COc4ccc(C(F)(F)F)cc4C)cc3)c2C)n1`, which growth is on record?
Its growth is 59.8% (inactive).

`COc1cccc(C(=O)NNc2nc(Cl)nc(N3CCN(C(c4ccccc4)c4ccccc4)CC3)n2)c1` was tested. Which growth did it give?
Its growth is 70.9% (inactive).

For `Cc1ncc(C(=O)Nc2ccc(CN3CCN(C)CC3)c(C(F)(F)F)c2)cc1C#Cc1cnc(N)cc1C#N`, which growth is on record?
Its growth is -5.62% (active).

With `CC(C)=CCC[C@](C)(O)[C@H]1CC[C@]2(C)[C@@H]1CC[C@@H]1[C@@]3(C)C/C(=C/c4ccccc4)C(=O)C(C)(C)[C@@H]3CC[C@]12C` as the compound, how does the growth read?
Its growth is 91% (inactive).

How did the growth turn out when `Nc1nc(Nc2ccccc2SSc2ccccc2Nc2nc(N)nc(-c3ccc(C(F)(F)F)cc3)n2)nc(-c2ccc(C(F)(F)F)cc2)n1` was run?
The growth was 57.6% (inactive).

`COc1cccc2c1c1nc3cc(C)c(C)cc3nc1n2CCN(C)C` was tested. Which growth did it give?
Its growth is 16.9% (inactive).

With `N#Cc1c(-c2cccc([N+](=O)[O-])c2)nc(SCC(=O)c2ccc(Cl)cc2)[nH]c1=O` as the compound, how does the growth read?
Its growth is 96.9% (inactive).

Which growth does the source give for `C[C@@H](Nc1ncnc2ccc(-c3cnc(N)nc3)cc12)c1ccc(F)cc1` here?
Its growth is 33.9% (inactive).

For `O=C(Nc1cccc(C(=O)N2CCc3ccc(Cl)cc32)c1)c1ccco1`, which growth is on record?
Its growth is 49.6% (inactive).

`CCCCCCNC(=O)Oc1ccc(/C(=C(\C)c2ccccc2)c2ccc(OCCN3CCCCC3)cc2)cc1` was tested. Which growth did it give?
Its growth is 71.4% (inactive).

`N#Cc1cc(-c2nc3ccccc3s2)c(=O)n(NS(=O)(=O)c2ccccc2)c1N` was tested. Which growth did it give?
The growth was 99.9% (inactive).

With `Cc1ccc(-c2csc(NC(=O)CSc3nc(-c4ccccc4)cc(=O)[nH]3)n2)cc1` as the compound, how does the growth read?
The growth was 94.9% (inactive).

Which growth does the source give for `COc1ccc(-c2[nH][nH]c(=O)c2-c2nc3ccccc3s2)cc1` here?
The growth was 98.4% (inactive).

How did the growth turn out when `COc1cccc(-c2nc3occn3c2-c2ccnc(NCCNS(=O)(=O)c3ccc(C(F)(F)F)cc3)n2)c1` was run?
Its growth is 88.6% (inactive).

For `NS(=O)(=O)c1ccc(Cn2c(SCC(=O)N/N=C/c3ccccc3O)nc3ccccc3c2=O)cc1`, which growth is on record?
Its growth is 56.2% (inactive).

`CC(C)(C)c1cc(C=O)cc(C(C)(C)C)c1O` was tested. Which growth did it give?
Its growth is 104% (inactive).

Which growth does the source give for `N=C1C(c2nc3ccccc3s2)=C(O)CN1c1cc(Cl)cc(Cl)c1` here?
The growth was 86.2% (inactive).

For `O=[N+]([O-])c1ccc(N=Nc2cc(S(=O)(=O)O)c3cccc(S(=O)(=O)O)c3c2O)cc1`, which growth is on record?
The growth was 104% (inactive).

With `N#C/C(=C\c1ccc(Cl)cc1)n1nnc2cc(F)c(F)cc21` as the compound, how does the growth read?
The growth was 8.61% (active).

For `C=C(C)[C@@H]1CC[C@]2(C(=O)N3CCN(C)CC3)CC[C@]3(C)[C@H](CC[C@@H]4[C@@]5(C)CC[C@H](O)C(C)(C)[C@@H]5CC[C@]43C)[C@@H]12`, which growth is on record?
The growth was -74.2% (active).

With `C#Cc1cccc(NC(=O)Nc2cccc(NC(=O)CCl)c2)c1` as the compound, how does the growth read?
Its growth is -67.7% [8.25 µM] (active).

Which growth does the source give for `Cc1ccc(S(=O)(=O)Nn2c3c(cc(-c4nc5ccccc5s4)c2=O)CCCCCC3)cc1` here?
Its growth is 95.9% (inactive).

`COc1cc2oc(-c3cccc(C(=O)Nc4ccc(Br)cc4)c3)cc(=O)c2c(OC)c1OC` was tested. Which growth did it give?
Its growth is 50.9% (inactive).

For `Cn1ccc2c1CC1CN(Cc3ccco3)C(=O)C1C2C(=O)O` (stereo not given), which growth is on record?
The growth was 97.2% (inactive).

How did the growth turn out when `O=C(/C(=C\c1ccc([N+](=O)[O-])cc1)S(=O)Cc1ccc(Cl)cc1)c1ccc(Cl)cc1` (stereo not given) was run?
Its growth is 49.6% (inactive).

Which growth does the source give for `COc1cc2c(c(O)c1Cl)C(=O)c1c(O)cc(C[C@H](C)O)cc1[C@H]2[C@H]1c2cc(C[C@H](C)O)cc(O)c2C(=O)c2c1cc(OC)c(Cl)c2O` here?
The growth was 8.13% (active).

With `Oc1ccc(C(c2ccc(O)cc2)c2ccc(Br)cn2)cc1` as the compound, how does the growth read?
Its growth is 1.64% (active).

How did the growth turn out when `COc1ccc2c(c1)oc1c(C)c3c(c(C)c12)C(=O)N(N)C3=O` was run?
The growth was 38.7% (inactive).

How did the growth turn out when `O=S(=O)(NCCNc1nccc(-c2c(-c3cccc(O)c3)nc3occn23)n1)c1ccc(Cl)cc1` was run?
The growth was 100% (inactive).

With `COc1cc2cc(Oc3cccc(NC(=O)Nc4cc(C(F)(F)F)cc(C(F)(F)F)c4)c3)c(C)nc2cc1OC` as the compound, how does the growth read?
The growth was 7.69% (active).

Which growth does the source give for `CC(C)(C)CC(C)(C)n1nnnc1C(NC12CC3CC(CC(C3)C1)C2)c1ccccc1` (stereo not given) here?
Its growth is 88.8% (inactive).

For `O=C(CCN1CCCC1)Nc1ccc2c(Nc3ccc(F)cc3)c3ccccc3nc2c1`, which growth is on record?
Its growth is 9.14% (active).

How did the growth turn out when `CCCCOc1ccc(/C=N/Nc2cc(C)nc3ccc(Br)cc23)cc1` was run?
Its growth is -78.4% (active).
